Bioassay records: PubChem, several laboratories
SMARCA2 act: SMARCA2 (BRM) function activators, primary screen, cell-based, luminescence, high throughput. MG213 cells, MMTV-luciferase reporter, dexamethasone, overnight. activation, % at 9.1 µM. hit rate 1% among 370,000. AID 652017, 2013; in the data active means activation above about 7.8%
GalR3 antag: GalR3 antagonists in HEK293 cells, primary screen, cell-based, fluorescence readout. Galanin receptor type 3 (Homo sapiens), O60755. HEK293 GalR3-CNG cAMP membrane potential fluorescence; galR3 body fused to GalR1 C-terminus. inhibition, % at 3 µM. hit rate 0.44% among 360,000. AID 651719, 2012;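 active means inhibition above the screen-wide average plus 3 SD, cut at about 13% in these data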;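 further: forskolin and galanin both at EC90 stimulate the cells; cAMP rise reported by CNG channel membrane potential dye signal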
Target sequence (O60755 1-299 limits assumed): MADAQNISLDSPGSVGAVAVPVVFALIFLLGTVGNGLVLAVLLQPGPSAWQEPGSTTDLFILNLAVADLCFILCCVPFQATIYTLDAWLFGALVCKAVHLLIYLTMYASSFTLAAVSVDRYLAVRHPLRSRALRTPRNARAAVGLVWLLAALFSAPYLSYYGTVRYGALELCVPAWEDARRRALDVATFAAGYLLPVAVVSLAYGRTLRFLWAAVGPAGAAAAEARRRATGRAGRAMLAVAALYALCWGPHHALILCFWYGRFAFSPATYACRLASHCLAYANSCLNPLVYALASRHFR
Hsp70 act: Hsp70 transcriptional activators, primary screen, cell-based, HeLa, Hsp70 promoter luciferase, luminescence, 10 µM. HeLa Hsp70 promoter luciferase reporter; scaled: vehicle 0, proteasome-inhibitor control 100%. activation, % at 10 µM. hit rate 0.04% among 200,000;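 active means activation above the mean across all tested compounds plus 3 SD, cutoff set per campaign, cut at about 5.5% in these data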
HIF act: HIF pathway transcriptional activators, primary screen, cell-based, U2OS HRE-luciferase, luminescence. hit rate 0.32% among 300,000. activation, % at 7.5 µM (by protocol). U2OS HRE-luciferase reporter; normalized: DMSO 0%, desferrioxamine 100%. AID 1910, 2009;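 active means mean activation of at least 10% of the iron chelator positive control signal, with at least half of replicates also reaching 10%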
GAA850 FXN act: FXN promoter activators, primary screen, cell-based, luciferase luminescence, HEK293 lucGAA850; activation, % at 6 µM; AID 540364, 2011; hit rate 0.56% among 360,000; HEK293 lucGAA850 FXN promoter luciferase reporter, 24 h; percent of 10 µM SAHA response;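 active means activation above the average of all compounds screened plus 3 SD, cutoff fixed separately per campaign, cut at about 7.5% in these data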
Each line names hits and unclear results; the compound was inactive in the other large screens. Hits are enriched below; roughly 2.2% of the tested compounds scored in any of these assays.

O=C(CCc1ccccc1)N/N=C/c1cc(Br)ccc1O	HIF act 12
O=c1c2ccccc2cnn1Cc1ccc(Cl)c(Cl)c1	none (no result: Hsp70 act)
CSc1nsc2nc(=O)c(/C=C3\C=Nc4ccccc43)c(N)n12	none
CCOC(=O)[C@@]12CCCC3=C1N(CCC3)C(=O)[C@H]2CC(=O)NCC12CC3CC(CC(C3)C1)C2	none (no result: GalR3 antag, Hsp70 act, HIF act, GAA850 FXN act)
COc1ccccc1-c1cc(C(F)(F)F)nc(S(=O)(=O)CCCC(=O)N2CCCCC2C)n1 (stereo not given)	HIF act 11
COc1ccccc1-c1cc(C(F)(F)F)nc(S(=O)(=O)CCCC(=O)NCc2ccc(F)cc2)n1	HIF act 26
Cc1ccc(/C=N/NC(=O)C(O)c2ccccc2)o1 (stereo not given)	none (no result: Hsp70 act)
CCCC(=O)NC(c1ccco1)c1cc(Cl)c2cccnc2c1O (stereo not given)	none
O=C1C(Cl)=C(NCCc2ccccc2)C(=O)N1CCc1ccccc1	SMARCA2 act 7.9
O=C(NCCS(=O)(=O)N1CCN(c2ccccc2F)CC1)C1CC(=O)N(c2ccc(F)cc2)C1 (stereo not given)	HIF act 456 (no result: Hsp70 act)
CN1CCCCC(NC(=O)COCc2ccccc2)C1=O (stereo not given)	none (no result: Hsp70 act, HIF act, GAA850 FXN act)
CCCCCC(=O)NNC(=S)NC(=O)c1cccc([N+](=O)[O-])c1	HIF act 62
COC(=O)CCc1sc(Nc2ccccc2)nc1-c1ccc(OC)cc1	SMARCA2 act 9.7
Cc1cc(OCC(C)CN2CCC(C(O)(c3ccccc3)c3ccccc3)CC2)ccc1Br (stereo not given)	none (no result: GalR3 antag, Hsp70 act, HIF act, GAA850 FXN act)
COc1ccc(C(=O)Nc2cc(C(=O)c3ccccc3)c(C)oc2=O)cc1	GAA850 FXN act 12
CC(C=NN=C1C(=O)Nc2ccccc21)=Cc1ccccc1	none (no result: Hsp70 act, HIF act, GAA850 FXN act)
CC(C)C(=O)NC(c1cccc([N+](=O)[O-])c1)c1ccc2cccnc2c1O (stereo not given)	HIF act 95 (no result: Hsp70 act)
COC(=O)c1ccc(C(=O)N2CCCC(Nc3ccc(C(C)C)cc3)C2)cc1 (stereo not given)	none (no result: Hsp70 act)
Nc1ccn([C@@H]2O[C@H](C(=O)N[C@H](Cc3ccccc3)C(=O)NCC(F)(F)F)[C@@H](O)[C@H]2O)c(=O)n1	none (no result: Hsp70 act, HIF act, GAA850 FXN act)
CCC(=O)NC(=S)Nc1ccc(NC(=O)c2cccc([N+](=O)[O-])c2C)cc1	HIF act 15
O=C(CSc1nnc(-c2cccnc2)n1-c1ccc(Cl)cc1)c1ccc2ccccc2c1	none (no result: GalR3 antag, Hsp70 act, HIF act, GAA850 FXN act)
COC(=O)c1ccc2nc(-c3ccco3)c(Cc3ccsc3)n2c1	none (no result: Hsp70 act, HIF act, GAA850 FXN act)
CC(NC(=O)c1cc2c(s1)CS(=O)(=O)C2)c1ccccc1 (stereo not given)	HIF act 125 (no result: Hsp70 act)
Cc1ccc(C(=O)Nc2ncc([N+](=O)[O-])s2)cc1	none (no result: Hsp70 act)
CN1CCc2cc3c(c4c2[C@H]1[C@H](O)c1ccccc1-4)OCO3	SMARCA2 act 9.3
COC(=O)[C@]12C[C@H](CC(=O)NCCCN3CCCC3=O)C(=O)N(Cc3ccc(Cl)cc3Cl)C1=C[C@H](C(C)C)O[C@@H]2C1CC1	none (no result: GalR3 antag, Hsp70 act, HIF act, GAA850 FXN act)
O=C(N/N=C/c1cc(Br)ccc1O)c1ccccc1Cl	HIF act 26
COC(=O)CS(=O)(=O)c1nnc([C@H](Cc2ccccc2)NC(=O)OC(C)(C)C)o1	GAA850 FXN act 15
CCN(CC)CCCNC(=O)CSc1nc2cccnc2n1C	none (no result: GalR3 antag, Hsp70 act, HIF act, GAA850 FXN act)
O=C(O)CCCCN1C(=O)C=CC1=O	none (no result: Hsp70 act, HIF act, GAA850 FXN act)
c1ccc2c(NCCc3c[nH]c4ccccc34)c3ccccc3nc2c1	HIF act 13 (no result: Hsp70 act)
O=C(Cc1c[nH]c2ccccc12)Nc1ccc(Nc2cccnc2)c(Br)c1	none (no result: Hsp70 act, HIF act, GAA850 FXN act)
CCOC(=O)N1CCN(C2CC(=O)N(c3ccc(Cl)c(Cl)c3)C2=O)CC1 (stereo not given)	none (no result: HIF act)
COC(=O)C1CN(Cc2ccccc2)CCS(=O)(=O)N1Cc1cn(Cc2ccccc2)nn1 (stereo not given)	none (no result: GalR3 antag, Hsp70 act, HIF act, GAA850 FXN act)
CCOC(=O)C(=CNc1ccc(NC2=NCC(C)S2)cc1)C(=O)OCC (stereo not given)	HIF act 17
CC(C)N(C(=O)[C@H]1C[C@H](CC(=O)NCc2ccco2)C(=O)N2CCc3c([nH]c4cc(CCC(=O)N(C)C)ccc34)[C@]12C)C(C)C	SMARCA2 act 7.9 (no result: Hsp70 act, HIF act)
COC(=O)[C@]12C[C@H](CC(=O)N3CCCCC3)C(=O)N(CCC3=CCCCC3)C1=C[C@H](C1CCCC1)O[C@@H]2C	none (no result: GalR3 antag, Hsp70 act, HIF act, GAA850 FXN act)
CCCCC(=O)Nc1ccc(C(=O)Nc2nnc(COC)s2)cc1	SMARCA2 act 7.8
CC(=O)N[C@@H]1C[C@@H]2O[C@H](CO)CC[C@@H]2O[C@@H]1CCc1ccc(-c2ccc(F)cc2)cc1	none (no result: GalR3 antag, Hsp70 act, HIF act, GAA850 FXN act)
COc1ccccc1-c1cc(C(F)(F)F)nc(S(C)(=O)=O)n1	HIF act 16
Cn1cc(Cl)c(C(=O)N/N=C/c2ccc3c4c(cccc24)CC3)n1	GAA850 FXN act 8.0 (no result: SMARCA2 act, GalR3 antag, Hsp70 act)
CN[C@H]1C[C@H]2c3[nH]c4c(-c5ccccc5)cccc4c3CCN2C[C@H]1[C@H](C)O	none (no result: Hsp70 act, HIF act, GAA850 FXN act)
C[C@@H]1Cc2cc(O)cc(O)c2C(=O)O1	none (no result: GalR3 antag, Hsp70 act, HIF act, GAA850 FXN act)
CCOC(=O)N1CCN(c2ccc(Cl)c(Cl)c2)CC1	HIF act 107
CCC(C(=O)Nc1ccccc1N1CCCC1)c1cccc(Cl)c1 (stereo not given)	none (no result: GalR3 antag, Hsp70 act, HIF act, GAA850 FXN act)
CCC(=O)N1CCc2cc(S(=O)(=O)NCCC(=O)N3CCN(c4cccc(OC)c4)CC3)ccc21	HIF act 30 (no result: Hsp70 act)
CCC[C@@H](/C=C/C(=O)OC(C)(C)C)Sc1ccc(N)cc1	none (no result: GalR3 antag, Hsp70 act, HIF act, GAA850 FXN act)
CN(Cc1cccs1)C(=O)CSc1nc(N)cc(N)n1	HIF act 39
CCOc1ccc(NC(=O)CC2C(=O)Nc3ccccc3N2C(=O)c2ccccc2)cc1 (stereo not given)	HIF act 26
Cc1cccc(NC(=O)C2CC(=O)NC(Nc3nc4ccccc4s3)=N2)c1 (stereo not given)	HIF act 99 (no result: GAA850 FXN act)
CN1OC[C@@H]2CN(C(=O)c3ccc([N+](=O)[O-])cc3)[C@H](c3ccccc3Br)C[C@@H]21	none (no result: Hsp70 act, HIF act, GAA850 FXN act)
COc1ccccc1CCn1cnc(-c2ccc(F)cc2F)c1CC(C)C	none (no result: Hsp70 act, HIF act, GAA850 FXN act)
O=C(O)CSCC(=O)Nc1ccc(-c2nc3ccccc3s2)cc1	none (no result: Hsp70 act)
O=C(CCl)c1ccc2c(c1)CCN2C(=O)C1CC1	HIF act 35 (no result: SMARCA2 act, GalR3 antag, GAA850 FXN act)
S=C(c1ccc(-c2cccc(Cl)c2)o1)N1CCCCC1	none
COc1ccc(-c2cn3cc(Br)cnc3n2)cc1	SMARCA2 act 7.9
CN(CCCOC(=O)c1cc2ccccc2o1)C1CN(Cc2cn(Cc3ccc([N+](=O)[O-])cc3)nn2)S(=O)(=O)C1 (stereo not given)	none (no result: GalR3 antag, Hsp70 act, HIF act, GAA850 FXN act)
Cc1ccccc1NC(=O)c1ccccc1O	HIF act 408
